# Results reported in PubChem BioAssay (NCI).
# This is part of a sample that, as a whole, favours compounds with a hit. Of some 79,000 tested, about 15% had one in any assay. Values without a mark were called inactive. Active and inactive are the calls of the source. Cut-off read from the data, not from the text of the source: active = growth inhibition above about 70%; inactive = the rest.
# Assays:
# [1] = NCI Yeast Anticancer Drug Screen. Data for the rad50 strain (AID 155);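 note: 0% = growth of vehicle-only cultures of the same strain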; details: S. cerevisiae rad50 strain growth inhibition, stronger effect = higher value
# Method in brief: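 Compounds were tested on a yeast strain with an engineered DNA damage repair alteration; the reported value is growth inhibition normalised to vehicle treatment.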
# [2] = NCI Yeast Anticancer Drug Screen. Data for the mec2-1 strain (AID 157); details: S. cerevisiae mec2-1 strain, stronger effect = higher value
# Method in brief: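 Test agents were screened against the mec2-1 yeast strain, with defined DNA repair or cell cycle alteration. Growth was scored as inhibition against vehicle-only controls.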
# [3] = NCI Yeast Anticancer Drug Screen. Data for the sgs1 mgt1 strain (AID 161);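 note: 0% = growth of cultures given vehicle only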; details: S. cerevisiae sgs1 mgt1 strain, stronger effect = higher value
# Method in brief: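 Mutant yeast exposed to compound; growth scored against vehicle-only wells.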
# [4] = NCI Yeast Anticancer Drug Screen. Data for the cln2 rad14 strain (AID 165);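 note: 0% = growth equal to vehicle treated cultures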; details: S. cerevisiae cln2 rad14 strain, stronger effect = higher value
# Method in brief: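 Growth of compound-exposed yeast (cln2 rad14 genotype) measured and expressed as inhibition relative to vehicle.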
# [5] = NCI Yeast Anticancer Drug Screen. Data for the bub3 strain (AID 167); details: S. cerevisiae bub3 mutant strain, stronger effect = higher value
# Method in brief: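 Growth of a checkpoint-deficient yeast mutant is measured after compound exposure. Values represent inhibition relative to vehicle.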
# [6] = NCI Yeast Anticancer Drug Screen. Data for the mlh1 rad18 strain (AID 175); details: S. cerevisiae mlh1 rad18 strain growth inhibition, stronger effect = higher value
# Method in brief: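 In this whole-cell yeast screen, a strain with altered DNA damage repair is challenged with compound, and its growth is measured against matched vehicle-treated controls.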
# [7] = at 5.0 µM (retest, dose inferred, filed as 0.5)
# [8] = at 50.0 µM (retest, dose inferred, filed as 5.0)
SMILES,"growth inhibition [1, 7]","growth inhibition [1, 8]",growth inhibition ([1]; at 50.0 µM),"growth inhibition [2, 7]","growth inhibition [2, 8]",growth inhibition ([2]; at 50.0 µM),"growth inhibition [3, 7]","growth inhibition [3, 8]",growth inhibition ([3]; at 50.0 µM),"growth inhibition [4, 7]","growth inhibition [4, 8]",growth inhibition ([4]; at 50.0 µM),"growth inhibition [5, 7]","growth inhibition [5, 8]",growth inhibition ([5]; at 50.0 µM),"growth inhibition [6, 7]","growth inhibition [6, 8]",growth inhibition ([6]; at 50.0 µM)
O=Cc1ccc([N+](=O)[O-])o1,36%,98% (active),99.6% (active),7%,99% (active),99.4% (active),13%,99% (active),99.6% (active),-1%,85% (active),98.6% (active),-3%,57%,99.8% (active),20%,99% (active),99.5% (active)
CCCCCCCCCCCCCCCCCC[N+]1(CC)CCCCC1,99% (active),99% (active),90.3% (active),99% (active),99% (active),91.2% (active),99% (active),99% (active),91.5% (active),99% (active),99% (active),90.2% (active),99% (active),99% (active),90.4% (active),99% (active),99% (active),89.2% (active)
Cc1ccc(C)c(N2C/C(=N\NC(=O)CC#N)C(c3nc4ccccc4s3)C(=O)C2=O)c1 (stereo not given),0%,1%,7.9%,0%,2%,-0.3%,-3%,-3%,-5.2%,-3%,-1%,12.6%,33%,19%,-0.3%,1%,1%,20.9%
CC(=O)Nc1ccc(/C=c2\sc3nnc(-c4cccnc4)n3c2=O)cc1,33%,87% (active),89.8% (active),7%,91% (active),88% (active),6%,78% (active),87.2% (active),-5%,58%,71% (active),8%,94% (active),80.5% (active),-17%,95% (active),86.5% (active)
CC(C)=NNc1ncnc2nc[nH]c12,11%,3%,12.5%,-1%,-11%,19.1%,-4%,-13%,-28.8%,4%,-3%,25.6%,5%,2%,6.9%,-14%,3%,-7.5%
